# Source: the OligoGym collection
# How the values were obtained:
# Assay in all cases: pooled miR-30 sensor sort-seq; sequence = guide strand
# Conditions in all cases: shRNA
# SPOCK1 = target: SPOCK1
# SPINK5 = target: SPINK5
# SPINK6 = target: SPINK6
# SPESP1 = target: SPESP1
# SQRDL = target: SQRDL
# SRSF11 = target: SRSF11
# SSR4 = target: SSR4
# ST6GAL2 = target: ST6GAL2
# STK32B = target: STK32B
# STX12 = target: STX12
# SULT1A2 = target: SULT1A2
# SURF1 = target: SURF1
# SYN3 = target: SYN3
# SYCP2L = target: SYCP2L
# SYBU = target: SYBU
# SYT2 = target: SYT2
# SYTL4 = target: SYTL4
# SYTL1 = target: SYTL1
# TAAR8 = target: TAAR8
# Note: reference of the scale not given here.
sequence,measurement,setting,value
TAATCATCGTCTCGAAAGCGGT,sensor-assay potency score (higher = more potent),SPOCK1,-1.33
TTTAAAATCATCACAATTCAGC,sensor-assay potency score (higher = more potent),SPINK5,-0.669
TTGAAAAAATTTCTTATCCTGG,sensor-assay potency score (higher = more potent),SPINK5,-0.827
TTGCTCTTGCTCTTTCTTCTTG,sensor-assay potency score (higher = more potent),SPINK5,-0.499
ATACTCAGCACATTCGTCCTGA,sensor-assay potency score (higher = more potent),SPINK5,0.519
ATATTCTAGGTCATCCAGCAGG,sensor-assay potency score (higher = more potent),SPOCK1,-0.735
TTTTGTTTCTAGCTCGTGCTTC,sensor-assay potency score (higher = more potent),SPINK5,0.162
TCATAGTTCATGTCCAACTTGT,sensor-assay potency score (higher = more potent),SPOCK1,0.349
TTTGTCATCATCCTCATCCTCA,sensor-assay potency score (higher = more potent),SPOCK1,0.0865
TGAATTAAAGGAATCCACCAGC,sensor-assay potency score (higher = more potent),SPINK6,-0.148
TTAGATTCCCGAGTGCAGTAGA,sensor-assay potency score (higher = more potent),SPINK6,0.5
TTCATATTCTAGGTCATCCAGC,sensor-assay potency score (higher = more potent),SPOCK1,-0.469
TAGATGATTCAGTAACAACTGG,sensor-assay potency score (higher = more potent),SPESP1,-0.346
TTTATTGCCATATGTCTGGCCA,sensor-assay potency score (higher = more potent),SPINK6,-0.38
TATTGCCATATGTCTGGCCATC,sensor-assay potency score (higher = more potent),SPINK6,-1.73
TCCAACTTGTTGAACATCCAGC,sensor-assay potency score (higher = more potent),SPOCK1,-1.54
TTCCCGAGTGCAGTAGACCTTG,sensor-assay potency score (higher = more potent),SPINK6,-0.732
TTGTCTGTGCAGGCACTCCTTT,sensor-assay potency score (higher = more potent),SPOCK1,-0.821
TAGACATACATTGAACTCCTCA,sensor-assay potency score (higher = more potent),SPINK6,-0.369
TTAGGCTAATCTTTCCACCACT,sensor-assay potency score (higher = more potent),SPINK6,-0.87
TTGTTTTTAATTTATGTTCTGC,sensor-assay potency score (higher = more potent),SPESP1,0.0799
TTTTCTTGAAGCTTTGCCCTTT,sensor-assay potency score (higher = more potent),SPINK5,0.275
TTGTGCATCCAAGTCTTCCATC,sensor-assay potency score (higher = more potent),SPINK5,-1.09
TCTCTTTTGACTTTTGCTCTGG,sensor-assay potency score (higher = more potent),SPINK5,-0.0301
TTGCACTTGACCAAATTCGAAG,sensor-assay potency score (higher = more potent),SPOCK1,-1.14
TGCTTTAGGCTAATCTTTCCAC,sensor-assay potency score (higher = more potent),SPINK6,-0.643
TTTTATTACTTGTTCGTCCTAC,sensor-assay potency score (higher = more potent),SPESP1,0.295
TAAAAAGCAGAAAAGAGCCAGA,sensor-assay potency score (higher = more potent),SPINK6,-0.281
TAATCTTTCCACCACTTTTCAC,sensor-assay potency score (higher = more potent),SPINK6,-1.05
TTGTATAGAACTTTCCATCAGC,sensor-assay potency score (higher = more potent),SPINK5,-0.111
TTGTTTTGCAGCTGGCTCCGGC,sensor-assay potency score (higher = more potent),SPESP1,-0.682
TAGATTTTTTCTCACGACCTGG,sensor-assay potency score (higher = more potent),SPESP1,-0.569
TTGCACTTGGATGTGTAGGAGT,sensor-assay potency score (higher = more potent),SPOCK1,-0.759
TATTGAATACTGTAGCAGCTTT,sensor-assay potency score (higher = more potent),SPESP1,-0.369
ATGTATTGAATACTGTAGCAGC,sensor-assay potency score (higher = more potent),SPESP1,-1.16
GAACTCACCACAGTCAACCTGT,sensor-assay potency score (higher = more potent),SPINK6,-0.413
TTGGTCACCATTACCCATCAAG,sensor-assay potency score (higher = more potent),SQRDL,-1.14
TATCTGGTTCTATAGCAGCAGA,sensor-assay potency score (higher = more potent),SRSF11,-1.33
TTCCTCTTCATCATAATCCCGT,sensor-assay potency score (higher = more potent),SRSF11,0.0321
TCAGAAGTGGTGTAGTAGGAAG,sensor-assay potency score (higher = more potent),SSR4,-1.28
TCGAGTGACAGGGAATTGTTTT,sensor-assay potency score (higher = more potent),SSR4,-0.927
TGCGTCGTAGTACAGCTCGTGG,sensor-assay potency score (higher = more potent),ST6GAL2,-0.842
AAAGTAGTCGTCATCCTCCGGG,sensor-assay potency score (higher = more potent),ST6GAL2,0.386
TTTGCCAATCGCTTCTTCTTTT,sensor-assay potency score (higher = more potent),STK32B,-0.852
AAATATCTGATTGACATCCAAA,sensor-assay potency score (higher = more potent),STX12,-1.28
TTTTCCTGTAGCTTGCTTGAGT,sensor-assay potency score (higher = more potent),STX12,0.00107
TCTTGCACGTGCTGGTACCAGG,sensor-assay potency score (higher = more potent),SULT1A2,-1.6
TTTATTCTGGAGCCTCTTGGTC,sensor-assay potency score (higher = more potent),SULT1A2,-0.833
TTGAAATACTGCATTATCCAGG,sensor-assay potency score (higher = more potent),SURF1,-0.184
TTCCACATGCTCTCCAATCAGC,sensor-assay potency score (higher = more potent),SYN3,-0.957
TTCATCACCGCTTCCTTCGGAA,sensor-assay potency score (higher = more potent),SYCP2L,-0.0578
TAATCTCTGCCATCCTTGCTGT,sensor-assay potency score (higher = more potent),SYN3,-0.283
TTTGATTCCTTCTTATATCGAG,sensor-assay potency score (higher = more potent),SYBU,0.632
TCGATCACCAACAGGATCCTGG,sensor-assay potency score (higher = more potent),SYN3,-0.321
TCACCAACCATTCCAATCGTGC,sensor-assay potency score (higher = more potent),SYBU,-1.21
TTCATGACTTCTTTGTAGCTGA,sensor-assay potency score (higher = more potent),SYCP2L,0.227
TTCTATAACACAAATCAGCGAC,sensor-assay potency score (higher = more potent),SYCP2L,-0.297
ATCTTCTATAACACAAATCAGC,sensor-assay potency score (higher = more potent),SYCP2L,-1.67
TTGCATGAACTTCTGCATCCAC,sensor-assay potency score (higher = more potent),SYBU,0.0297
TTCCACTTTGATCTTTCCCATT,sensor-assay potency score (higher = more potent),SYN3,-1.45
TCATCGAACAAATCTGTGCTGT,sensor-assay potency score (higher = more potent),SYBU,-0.248
TTAAACCACAGGTAGGATGTAG,sensor-assay potency score (higher = more potent),SURF1,-0.235
TTCGATGACCTGTTTGAGCTGT,sensor-assay potency score (higher = more potent),SYBU,0.425
TAGTTGGATCCAATTTTCTGGA,sensor-assay potency score (higher = more potent),SYN3,-1.06
TTGTAGGAGCCTGAGTTGCTAC,sensor-assay potency score (higher = more potent),SYBU,-1.24
TTCCTCAGAGTAACTCTGGTTT,sensor-assay potency score (higher = more potent),SURF1,-0.24
TATATAAAAAGTGACACTCTGA,sensor-assay potency score (higher = more potent),SYCP2L,-0.257
TTAAATGGAAACACTAATCTTT,sensor-assay potency score (higher = more potent),SYBU,0.258
TTGATTGTTGTGACTTAGCAAA,sensor-assay potency score (higher = more potent),SYCP2L,-1.27
TTGGTCACCAAGTCTGTTGTTT,sensor-assay potency score (higher = more potent),SYCP2L,-0.185
TTGGCCTCGTCTTCACTTGGGG,sensor-assay potency score (higher = more potent),SYN3,-0.142
TTCTTTGTAGCTGATAATCATG,sensor-assay potency score (higher = more potent),SYCP2L,-1.28
TTGATTCCTTCTTATATCGAGA,sensor-assay potency score (higher = more potent),SYBU,-0.708
TTCTGCATCCACATTGGCGTAG,sensor-assay potency score (higher = more potent),SYBU,-0.476
TTATTGATCTGTCAAGACGGTA,sensor-assay potency score (higher = more potent),SYCP2L,-0.997
TAGGAATTTCTTAAACCACAGG,sensor-assay potency score (higher = more potent),SURF1,-0.992
TAACAGTTTAAGAACAAACAAG,sensor-assay potency score (higher = more potent),SYBU,-1.43
TTTCTTAAACCACAGGTAGGAT,sensor-assay potency score (higher = more potent),SURF1,-0.803
TAAAATCAGCTTCACTACCTGG,sensor-assay potency score (higher = more potent),SYBU,-0.495
TTCACCAACCATTCCAATCGTG,sensor-assay potency score (higher = more potent),SYBU,0.00982
TAGGTTTTTCTTCATCTTCTGA,sensor-assay potency score (higher = more potent),SYCP2L,-0.679
TTTTGGAGACAACAAGGTCGGC,sensor-assay potency score (higher = more potent),SYN3,-0.766
AATATCTTTATCTTCTCCGTTT,sensor-assay potency score (higher = more potent),SYCP2L,-0.529
TTTCTGGATGCGGATGTCGTAC,sensor-assay potency score (higher = more potent),SYN3,-1.02
TTTGGTCTCATATTTCTTCTTC,sensor-assay potency score (higher = more potent),SYT2,0.677
TTTGCTGCTGTGGAGATCCGGA,sensor-assay potency score (higher = more potent),SYN3,-0.473
TTTGGAGACAACAAGGTCGGCC,sensor-assay potency score (higher = more potent),SYN3,-0.0801
TTGTAGACGGAGTAGAGAGAGT,sensor-assay potency score (higher = more potent),SYN3,-1.24
TTTCATGTACCACATCTTCTGG,sensor-assay potency score (higher = more potent),SYTL4,-0.423
TTCATGTACCACATCTTCTGGG,sensor-assay potency score (higher = more potent),SYTL4,0.0201
TTTCACAGCAGCCTCAGCCTCC,sensor-assay potency score (higher = more potent),SYTL1,-0.778
TCAGTAACCACAATGTACCTGT,sensor-assay potency score (higher = more potent),TAAR8,0.327
TTCTTCACCGCCGTCTTGCGCT,sensor-assay potency score (higher = more potent),SYTL1,-1.02
TTTCTTCAACTCTATTTCCTTG,sensor-assay potency score (higher = more potent),SYTL4,-0.969
TAATCCTTTTCTCATCTGCTTT,sensor-assay potency score (higher = more potent),SYTL4,-1.12
TTTCTGAATCTGCTCGAAGGGG,sensor-assay potency score (higher = more potent),SYT2,-0.751
TTCAACTCTATTTCCTTGGCGC,sensor-assay potency score (higher = more potent),SYTL4,0.409
AACACTGAGAATCAAATCCTTT,sensor-assay potency score (higher = more potent),SYTL4,-1.16
TTCTGAATCTGCTCGAAGGGGA,sensor-assay potency score (higher = more potent),SYT2,0.015
TTAGTGTACTCTGAAGGCCTGA,sensor-assay potency score (higher = more potent),SYTL4,-0.464
TATCTCATTGAATAACTTCTCC,sensor-assay potency score (higher = more potent),SYT2,-0.214
TGAGGTCCAACAGTCCTTCAGT,sensor-assay potency score (higher = more potent),SYTL1,-0.459
TAGCCTTTAAAACATCTCCACT,sensor-assay potency score (higher = more potent),TAAR8,-0.818
TTGACATAAGGGTCTGAGGTGC,sensor-assay potency score (higher = more potent),SYT2,-0.653
TCATGTACCACATCTTCTGGGC,sensor-assay potency score (higher = more potent),SYTL4,0.653
TTCTTTAGTCGCCTAATCCTTT,sensor-assay potency score (higher = more potent),SYTL4,-1.13
TTATCCAGAGAGTCTCTCCTGG,sensor-assay potency score (higher = more potent),SYTL4,-0.0866
TTATAGCTTGTTGTTTAGCTAT,sensor-assay potency score (higher = more potent),TAAR8,-0.98
TTTAGCTATAAGAAAAATCTTA,sensor-assay potency score (higher = more potent),TAAR8,-0.583
TTCTCTTTCACAGCAGCCTCAG,sensor-assay potency score (higher = more potent),SYTL1,-1.16
TTTATCTCATTGAATAACTTCT,sensor-assay potency score (higher = more potent),SYT2,-0.172
TTCCTGCGCATAGACGCTCGGA,sensor-assay potency score (higher = more potent),SYTL1,-0.515
TTCACCGCCGTCTTGCGCTTGC,sensor-assay potency score (higher = more potent),SYTL1,-0.681
TTGAATAACTTCTCCTTCAGTT,sensor-assay potency score (higher = more potent),SYT2,0.105
TCTCATTGAATAACTTCTCCTT,sensor-assay potency score (higher = more potent),SYT2,-0.0548
TTGTACGTAAGTGTCCAGGGAT,sensor-assay potency score (higher = more potent),SYTL1,0.203
TACCTGGACTTTCTGAATCTGC,sensor-assay potency score (higher = more potent),SYT2,-0.968
TCGCACAACCCTTGTACGCTGG,sensor-assay potency score (higher = more potent),SYTL1,-0.836
TTATCCGGGAGGAGGTAGCTTT,sensor-assay potency score (higher = more potent),SYTL1,-1.36
TAGTGGATTAACAGTGTCCCGC,sensor-assay potency score (higher = more potent),SYTL4,-0.966
